In the library only some 12% were active in any assay of this set; here they are far more common.
Cl transport mod: KCC2 (human) Cl- transport modulation; Q9H2X9; KCC2 cells, thallium flux FluoZin-2 fluorescence; B-score of Tl+ flux slope (higher = more flux/activation; lower = inhibition) at 10 µM; 2.2% of 190,000 active; AID 1456;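 active = thallium flux slope and its plate-corrected score both differing from the plate sample mean at a set confidence after two filtering rounds, in either direction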;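 note: slope of fluorescence scaled to starting intensity during 10 to 20 s after thallium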
Calpain2 inh: blocks pig calpain II enzyme activity | purified calpain II, fluorogenic peptide substrate, 30 min | inhibition, % at 16 µM | 0.37% of 220,000 active | AID 1236;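 active = inhibition above about 50%, limit read from the data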
ROMK mod: human ROMK K+ channel modulation, primary screen; P48048; Tet-inducible ROMK, thallium flux fluorescence; actives lie on both sides; B-score at 10 µM; 2% of 130,000 active;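 active = signal ratio slope over the read window, or its plate-corrected B-score, at least 3 SD from the plate mean, either direction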;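 note: B-score of the F/F0 ratio slope over 7 to 12 s after thallium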
WT yeast gro inh: growth inhibition of WT yeast, mitochondrial fusion screen; mitochondrial fusion phenotypic screen, WT strain; AID 1362; inhibition, % at 10 µM; 2.1% of 190,000 active; in the data active = inhibition above about 58%; tested in S. cerevisiae
Lmaj promast: inhibitors of Leishmania major promastigote growth. inhibition, % at 10 µM. Leishmania major promastigotes, resazurin fluorescence viability. 9% of 200,000 active; in the data active = inhibition above about 50%;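 note: promastigotes grown with compound for 44 hours at 28 °C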
An asterisk follows results filed as active; i = inactive; / = not tested or not shown.

SMILES	Cl transport mod	Calpain2 inh	ROMK mod	WT yeast gro inh	Lmaj promast
CCOC(=O)c1[nH]c2ccc(OC)cc2c1NC(=O)C(C)N1CCC2(CC1)OCCO2 (stereo not given)	0.628	-438.2	/	67.2*	12.8
COc1ccc(C2NCCc3c2[nH]c2ccccc32)cc1CSc1nc2ccccc2s1 (stereo not given)	0.407	-75.5	-2.2	79.6	60.4*
Cc1cc(C(=O)NNC(=O)c2nn(C)c(=O)c3ccccc23)c(C)o1	0.695	3.8	0.767	7.7	65.4*
COc1cc(NC(=O)Cn2nnc(-c3ccccc3N)n2)cc(OC)c1	-1.1	-0.6	/	0.0	55.2*
CC(C)(C)C1CCC(OC(=O)C[N+]2(C)CCCCC2)CC1 (stereo not given)	/	-31.6	0.0806	5.3	74.7*
CCN(CC)S(=O)(=O)c1cccc(N=NC2=C(O)CCCC2=O)c1	0.2	-2.9	/	-15.1	60.7*
C/C(=N/NC(=O)c1ccc(C)nc1)c1ccc2c(c1)CCCC2	0.0249	-6.9	0.738	9.2	1.9
Cc1ccccc1NC(=O)C1Cc2ccccc2CN1C(=O)OCc1ccccc1 (stereo not given)	-2.44	14.3	-0.333	11.8	92.1*
COc1cccc(-n2c(CN3CCN(c4ccccc4)CC3)nc3ccc([N+](=O)[O-])cc3c2=O)c1	0.29	-21.8	0.736	26.9	63.3*
COc1ccc(OC)c(-c2oc3ccccc3c(=O)c2O)c1	6.83*	0.8	/	0.8	37.1
Cc1nc(NC(=O)c2ccco2)sc1-c1csc(Nc2ccc(Cl)cc2Cl)n1	0.722	-290.8	/	70.9*	73.7*
COc1ccc(NC(=O)C2CCC(=O)N2S(=O)(=O)c2ccc(C)cc2)c(OC)c1 (stereo not given)	1.03	11.7	0.181	5.3	0.0
O=C(NCCSc1ccccn1)c1ccc(Cl)cc1	0.827	0.0	-0.222	-9.6	6.8
COc1ccc(NC(=O)NCCN2CCc3ccccc3C2)cc1	-2.38	7.1	/	1.3	14.1
CCOC(=O)N1CCN(C(=O)c2sc3nc(-c4ccc(F)cc4)cn3c2C)CC1	-0.791	10.5	/	3.3	0.6
CCCCCCCN1C2=NCCCN2c2ccccc21	-0.0371	2.4	-1.12	31.9	70.5*
N#Cc1c(-c2ccccc2)ccn(Cc2ccc(Cl)cc2)c1=O	-0.0246	-18.8	/	-0.8	-5.8
O=C(Cn1cc(C(F)(F)F)ccc1=O)N/N=C/c1ccc(Cl)c(Cl)c1	-0.0348	-4.3	/	2.9	4.3
O=C(COc1ccccc1)N(Cc1ccco1)c1ccc(O)cc1	-1.01	8.8	/	8.3	-5.7
Cc1nn(C)cc1C(C(=O)NC1CCCCC1)N(C(=O)Cc1cccs1)c1ccc(F)cc1 (stereo not given)	1.36	15.9	/	8.1	69.7*
COc1ccc(/C=N/OCC(=O)N2CC3(C)CC2CC(C)(C)C3)cc1 (stereo not given)	-1.56	17.8	/	18.6	37.9
COc1ccc(-c2cnc(NCc3cc4c(cc3[N+](=O)[O-])OCO4)n2C)cc1	-0.354	10.8	-2.65	-17.2	98.3*
CC(NC(=S)N1CCOCC1)c1ccccc1 (stereo not given)	0.924	-11.8	/	14.4	48.9
CC(C)C(CCNC(=O)CN1C(=O)c2ccccc2C1=O)c1ccco1 (stereo not given)	1.59	3.2	-0.871	10.1	-5.8
O=C(/C=C/c1cccc([N+](=O)[O-])c1)c1ccc2c(c1)OCCO2	1.21	0.9	/	30.6	97.8*
SMILES	Cl transport mod	Calpain2 inh	ROMK mod	WT yeast gro inh	Lmaj promast
Cc1cc2c3c(c1)C(C)(c1ccccc1)CC(C)(C)N3C(=O)C21C(C#N)=C(N)OC2=C1C(=O)CC(C)(C)C2 (stereo not given)	/	-53.8	-2.58	28.2	50.6*
Cc1ccc(NC(=O)c2cc(S(=O)(=O)N3CCC4(CC3)OCCO4)ccc2F)cc1	/	15.3	/	31.7	95.9*
Cc1sc2ncn(CC(=O)Nc3c(F)cccc3F)c(=O)c2c1S(=O)(=O)N1CCC(C)CC1	0.674	10.2	0.61	0.0	2.5
O=C(C1CC1)N1CCN(c2ccc([N+](=O)[O-])cc2-n2cccc2)CC1	-0.00782	4.8	-0.223	/	/
O=C1C(Nc2ccc(O)cc2)=C/C(=N/S(=O)(=O)c2cccs2)c2ccccc21	-0.00913	7.8	-0.536	40.6	100.4*
CC(C)n1nc(C(=O)Nc2cccc(S(=O)(=O)NCc3ccco3)c2)c2ccccc2c1=O	-1.14	5.3	/	/	/
Cc1nn(-c2ccccc2)c(C)c1/C=N/NC(=O)c1ccccc1NS(=O)(=O)c1cccs1	-1.46	-48.5	-0.468	-5.0	-4.0
CC(C)(C)NC(=O)CSc1nc2ccc(NC(=O)CSc3nnc(N)s3)cc2s1	-0.561	-16.8	-0.12	-14.5	70.6*
Cc1nnc(NC(=O)c2sc3nc(-c4cccs4)cc(C(F)(F)F)c3c2N)s1	-0.741	-205.6	/	70.5*	-2.6
O=C(CCl)NC1(C(F)(F)F)C(=O)Nc2c1c(=O)[nH]c(=O)n2-c1ccccc1 (stereo not given)	0.522	-21.0	/	/	/
COc1ccc(-c2sc(NC(C)=O)nc2-c2ccccc2)cc1	0.12	6.2	-0.226	1.4	65.9*
CC1CN(c2ccc(Cl)nn2)CC(C)O1 (stereo not given)	1.89	26.8	1.74	0.9	-4.7
CC1CCCCC1NC(=O)CSc1ccc([N+](=O)[O-])cc1 (stereo not given)	-0.181	-11.6	/	/	/
COc1ccc(CC(=O)Nc2ccc3c(c2)CCC3)cc1OC	0.484	-16.8	-2.58	-16.8	0.3
c1ccc(COc2ccc(CNCc3cccs3)cc2)cc1	/	4.2	-0.659	34.4	99.1*
COc1ccc(CN2C(=O)c3ccccc3C2=O)cc1C(=O)Nc1ccc(C)cc1C	-0.0366	-13.0	0.71	-16.3	-6.3
COc1ccc(/C=N/OCC(=O)NCC(C)C)c(OC)c1	1.49	-5.5	0.227	-10.7	3.9
O=C(NCCCN1CCc2ccccc2C1)Nc1ccc(Cl)cc1	-0.565	4.0	/	2.7	78.4*
Cc1ccc(C(=O)Nc2nc(C(C)(C)C)cs2)s1	-1.37	5.3	-0.563	43.1	55.2*
COc1cccc(/C=N/n2nnnc2N)c1	0.548	-13.0	-0.119	/	/
COc1ccc(-c2cnnn2-c2ccc(NC(=O)c3ccco3)cc2)cc1OC	-2.41	-16.0	/	14.7	5.9
CCC1(C)Cc2ccccc2-c2nc(NCCO)n(-c3ccc(C)cc3)c(=O)c21 (stereo not given)	0.372	-434.7	-1.33	-6.9	63.3*
CCc1ccccc1N(CC)C(=O)CCc1nc(-c2ccc(C)cc2)no1	0.863	35.8	/	72.3*	20.3
Cc1ccc(S(=O)(=O)N2CCCCC2)cc1NC(=O)CSc1nccn1C	0.429	2.2	-1.34	-0.6	1.3
COc1ccccc1C(=O)NNC(=S)NC(=O)c1ccco1	15.8*	14.4	/	87.2*	7.5
Cc1ccc(S(=O)(=O)O/N=C2\CCCc3ccccc32)cc1	0.112	-16.6	0.687	-4.9	-4.9
Cc1cc(C)c2sc(N(CCCN(C)C)C(=O)c3ccc(Br)s3)nc2c1	0.126	23.2	-0.671	94.3*	54.5*

Source: PubChem (several laboratories)
